Read-out in assay [1]: Protein phosphatase 2A (PPP2R4), PTPA (gene 5524)
Description: LTEA_HepaRG_PPP2R4: Life Technologies and Expression Analysis (LTEA) Assay for Protein phosphatase 2A (PPP2R4) using HepaRG (AID 2283522). The conditions noted are these: mRNA level, 48 h; actives raise or lower the signal. The procedure, abridged: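 HepaRG, 48 h exposure, 8-pt half-log series from 100 uM, 0.5% DMSO vehicle, duplicates. Readout: PPP2R4 mRNA, Fluidigm qRT-PCR, housekeeping-normalized. Bidirectional curve fit vs DMSO baseline.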

Read-out in assay [2]: Phosphatase and tensin (PTEN), PTEN (gene 5728)
Kind of assay: LTEA_HepaRG_PTEN: Life Technologies and Expression Analysis (LTEA) Assay for Phosphatase and tensin (PTEN) using HepaRG (AID 2283523). Conditions: mRNA level, 48 h; actives raise or lower the signal. The procedure, abridged:
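Expression of PTEN is quantified in the human liver line HepaRG following two days of dosing (top concentration 100 uM, half-log dilutions, 0.5% DMSO). Values derive from bidirectional curve fitting relative to DMSO controls.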

Read-out in assay [3]: solute carrier (SLC22A1), SLC22A1 (gene 6580)
Description: LTEA_HepaRG_SLC22A1: Life Technologies and Expression Analysis (LTEA) Assay for solute carrier (SLC22A1) using HepaRG (AID 2283524). The conditions noted are these: mRNA level, 48 h; actives raise or lower the signal. The procedure, abridged: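 Transcript induction or suppression of SLC22A1 in human HepaRG cultures is scored after 48 h chemical treatment, with DMSO (0.5%) as baseline for bidirectional fitting. Concentrations span eight half-log points topping at 100 uM.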

Read-out in assay [4]: Pyruvate Dehydrogenase Kinase 4 (PDK4), PDK4 (gene 5166)
Kind of assay: LTEA_HepaRG_PDK4: Life Technologies and Expression Analysis (LTEA) Assay for Pyruvate Dehydrogenase Kinase 4 (PDK4) using HepaRG (AID 2283525). The conditions noted are these: mRNA level, 48 h; actives raise or lower the signal. The procedure, abridged:
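Eight-point, half-log concentration series (max 100 uM, 0.5% DMSO) applied to differentiated HepaRG cells for 48 h in duplicate. Endpoint: PDK4 mRNA induction or repression by qRT-PCR against DMSO baseline.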

Read-out in assay [5]: NAD(P)H dehydrogenase [quinone] 1 (NQO1), NQO1 (gene 1728)
Description: LTEA_HepaRG_NQO1: Life Technologies and Expression Analysis (LTEA) Assay for NAD(P)H dehydrogenase [quinone] 1 (NQO1) using HepaRG (AID 2283526). Conditions: mRNA level, 48 h; actives raise or lower the signal. The procedure, abridged: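 qRT-PCR read-out (Fluidigm TaqMan), normalized to three housekeeping genes, after 48 h chemical exposure of HepaRG cells. Concentrations: eight points, top 100 uM, half-log steps, 0.5% DMSO vehicle. Gain or loss of signal fitted relative to DMSO.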

Read-out in assay [6]: Nuclear factor erythroid 2-related factor 2 (Homo sapiens) (UniProt Q16236)
Description: LTEA_HepaRG_NFE2L2: Life Technologies and Expression Analysis (LTEA) Assay for Nuclear factor erythroid 2-related factor 2 (NFE2L2) Transcription Factor using HepaRG (AID 2283527). Conditions: mRNA level, 48 h; actives raise or lower the signal. The procedure, abridged:
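Human liver HepaRG line treated in duplicate for 48 h with an eight-point series topping at 100 uM. Gene expression of NFE2L2 by qRT-PCR, bidirectionally fitted against the vehicle control.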

Read-out in assay [7]: succinate dehydrogenase complex iron sulfur subunit B (SDHB), SDHB (gene 6390)
Kind of assay: LTEA_HepaRG_SDHB: Life Technologies and Expression Analysis (LTEA) Assay for succinate dehydrogenase complex iron sulfur subunit B (SDHB) using HepaRG (AID 2283528). The conditions noted are these: mRNA level, 48 h; actives raise or lower the signal. The procedure, abridged: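 HepaRG, 48 h exposure, 8-pt half-log series from 100 uM in 0.5% DMSO, duplicates. Readout: SDHB mRNA by Fluidigm qRT-PCR vs housekeeping genes; bidirectional fit relative to DMSO.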

Read-out in assay [8]: Signal transducer and activator of transcription 3 (Homo sapiens) (UniProt P40763)
Kind of assay: LTEA_HepaRG_STAT3: Life Technologies and Expression Analysis (LTEA) Assay for Signal transducer and activator of transcription (STAT3) using HepaRG (AID 2283529). The conditions noted are these: mRNA level, 48 h; actives raise or lower the signal. The procedure, abridged: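 In this transcriptional endpoint, HepaRG cultures receive test chemicals at up to 100 uM for 48 h, tested in duplicate. STAT3 mRNA is normalized to ACTB, GAPDH and POLR2A.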

Read-out in assay [9]: solute carrier (SLCO1B1), SLCO1B1 (gene 10599)
Description: LTEA_HepaRG_SLCO1B1: Life Technologies and Expression Analysis (LTEA) Assay for solute carrier (SLCO1B1) using HepaRG (AID 2283530). Conditions: mRNA level, 48 h; actives raise or lower the signal. The procedure, abridged:
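SLCO1B1 transcript levels were quantified by TaqMan qRT-PCR using three housekeeping genes for normalization. This followed 48 h chemical exposure (100 uM top, half-log, 8 points, 0.5% DMSO) of HepaRG liver cells, with gain or loss fitted relative to DMSO.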

Read-out in assay [10]: sulfotransferase 2A1 (SULT2A1), SULT2A1 (gene 6822)
Description: LTEA_HepaRG_SULT2A1: Life Technologies and Expression Analysis (LTEA) Assay for sulfotransferase 2A1 (SULT2A1) using HepaRG (AID 2283531). The conditions noted are these: mRNA level, 48 h; actives raise or lower the signal. The procedure, abridged: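 Expression change of SULT2A1, by qRT-PCR with three housekeeping-gene normalization, was scored bidirectionally versus DMSO. Cells: differentiated HepaRG, dosed in duplicate for 48 h across 8 points, highest 100 µM, half-log dilution, 0.5% DMSO.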

Read-out in assay [11]: Transforming Growth Factor (TGFA), TGFA (gene 7039)
Description: LTEA_HepaRG_TGFA: Life Technologies and Expression Analysis (LTEA) Assay for Transforming Growth Factor (TGFA) using HepaRG (AID 2283532). The conditions noted are these: mRNA level, 48 h; actives raise or lower the signal. The procedure, abridged: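 Gene expression of TGFA was quantified by qRT-PCR after human HepaRG cells were treated for 48 h with test chemicals (eight concentrations, highest 100 uM, 0.5% DMSO). Activity in either direction was fitted relative to DMSO.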

Read-out in assay [12]: Transforming Growth Factor (TGFB1), TGFB1 (gene 7040)
Description: LTEA_HepaRG_TGFB1: Life Technologies and Expression Analysis (LTEA) Assay for Transforming Growth Factor (TGFB1) Transporter using HepaRG (AID 2283533). Conditions: mRNA level, 48 h; actives raise or lower the signal. The procedure, abridged: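 TGFB1 transcript measured by qRT-PCR with normalisation to three housekeeping genes (ACTB, GAPDH, POLR2A); human HepaRG line treated in duplicate for 48 hr with an 8-point series topping at 100 uM, 0.5% DMSO vehicle, bidirectionally fitted.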

Read-out in assay [13]: TIMP1, TIMP1 (gene 7076)
Kind of assay: LTEA_HepaRG_TIMP1: Life Technologies and Expression Analysis (LTEA) Assay for TIMP1 using HepaRG (AID 2283534). The conditions noted are these: mRNA level, 48 h; actives raise or lower the signal. The procedure, abridged: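 Bidirectional change in TIMP1 transcript versus 0.5% DMSO, measured by TaqMan qRT-PCR with three housekeeping genes for normalization. HepaRG human liver cells dosed 48 h in duplicate, top concentration 100 uM with half-log dilutions.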

Read-out in assay [14]: Tumor necrosis factor receptor 1 (TNFRSF1A), TNFRSF1A (gene 7132)
Description: LTEA_HepaRG_TNFRSF1A: Life Technologies and Expression Analysis (LTEA) Assay for Tumor necrosis factor receptor 1 (TNFRSF1A) using HepaRG (AID 2283535). The conditions noted are these: mRNA level, 48 h; actives raise or lower the signal. The procedure, abridged:
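mRNA measured by qRT-PCR (TaqMan, Fluidigm arrays) against ACTB/GAPDH/POLR2A housekeepers after 48 h chemical exposure of HepaRG cells. Top concentration 100 uM, half-log 8-point series, duplicates; vehicle 0.5% DMSO, both fit directions.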

Read-out in assay [15]: Thyroid Hormone Responsive (THRSP), THRSP (gene 7069)
Kind of assay: LTEA_HepaRG_THRSP: Life Technologies and Expression Analysis (LTEA) Assay for Thyroid Hormone Responsive (THRSP) using HepaRG (AID 2283536). Conditions: mRNA level, 48 h; actives raise or lower the signal. The procedure, abridged:
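Cell model: human HepaRG, approx. 100,000 cells/well, 0.5% DMSO vehicle. Exposure lasts 48 h; phenobarbital 1 mM serves as induction positive control. Gene expression is measured by qRT-PCR against three endogenous control genes.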

Read-out in assay [16]: Cellular tumor antigen p53 (Homo sapiens) (UniProt P04637)
Kind of assay: LTEA_HepaRG_TP53: Life Technologies and Expression Analysis (LTEA) Assay for Tumor Protein P53 (TP53) using HepaRG (AID 2283537). The conditions noted are these: mRNA level, 48 h; actives raise or lower the signal. The procedure, abridged: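 HepaRG, 48 h exposure, top 100 uM, half-log 8-point, 0.5% DMSO vehicle, duplicates. Read: TP53 mRNA by TaqMan qRT-PCR, normalised to ACTB/GAPDH/POLR2A; bidirectional fit vs DMSO.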

Read-out in assay [17]: UDP glucuronosyltransferase (UGT1A1), UGT1A1 (gene 54658)
Kind of assay: LTEA_HepaRG_UGT1A1: Life Technologies and Expression Analysis (LTEA) Assay for UDP glucuronosyltransferase (UGT1A1) using HepaRG (AID 2283538). The conditions noted are these: mRNA level, 48 h; actives raise or lower the signal. The procedure, abridged:
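HepaRG, 48 h chemical exposure (top 100 uM, half-log 8-pt, 0.5% DMSO vehicle), duplicate wells; qRT-PCR (TaqMan, Fluidigm array) for UGT1A1 mRNA, housekeeping-normalized; bidirectional curve fit vs DMSO baseline.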

Read-out in assay [18]: UDP glucuronosyltransferase (UGT1A6), UGT1A6 (gene 54578)
Description: LTEA_HepaRG_UGT1A6: Life Technologies and Expression Analysis (LTEA) Assay for UDP glucuronosyltransferase (UGT1A6) using HepaRG (AID 2283539). Conditions: mRNA level, 48 h; actives raise or lower the signal. The procedure, abridged: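 Expression was quantified by TaqMan qRT-PCR on Fluidigm arrays with ACTB/GAPDH/POLR2A normalization and bidirectional fitting against 0.5% DMSO. HepaRG cells (~100,000/well) were treated in duplicate for 48 h at eight half-log concentrations up to 100 uM in serum-free induction medium.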

Read-out in assay [19]: X-box binding protein 1 (XBP1), XBP1 (gene 7494)
Description: LTEA_HepaRG_XBP1: Life Technologies and Expression Analysis (LTEA) Assay for X-box binding protein 1 (XBP1) using HepaRG (AID 2283540). Conditions: mRNA level, 48 h; actives raise or lower the signal. The procedure, abridged: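 XBP1 transcript by qRT-PCR (housekeeping-normalized: ACTB, GAPDH, POLR2A) after 48 h chemical treatment of HepaRG cells, 8-point half-log series topping at 100 uM, vehicle 0.5% DMSO. Gain and loss of signal fitted relative to DMSO.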

Assay [20] can be described thus: LTEA_HepaRG_LDH_cytotoxicity: Cytotoxicity Assessment in the Life Technologies and Expression Analysis (LTEA) Assay (AID 2283563; active = hit-call score of the fitted dose curve at least 0.9, where 1 is the maximum). The procedure, abridged: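 LDH release into culture medium read after 48 h chemical treatment of HepaRG cells. Duplicate wells, eight-point half-log series topping at 100 uM, 0.5% DMSO vehicle and baseline.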

What is called AC50 is the concentration at which the activity in the assay is half-maximal.

The source made the active and inactive calls. The calls were made as follows, unless noted: active = hit-call score of the fitted dose curve at least 0.9, where 1 is the maximum; inactive = score below 0.9.

Signal transducer and activator of transcription 3 (Homo sapiens), sequence (P40763 whole entry, looked up): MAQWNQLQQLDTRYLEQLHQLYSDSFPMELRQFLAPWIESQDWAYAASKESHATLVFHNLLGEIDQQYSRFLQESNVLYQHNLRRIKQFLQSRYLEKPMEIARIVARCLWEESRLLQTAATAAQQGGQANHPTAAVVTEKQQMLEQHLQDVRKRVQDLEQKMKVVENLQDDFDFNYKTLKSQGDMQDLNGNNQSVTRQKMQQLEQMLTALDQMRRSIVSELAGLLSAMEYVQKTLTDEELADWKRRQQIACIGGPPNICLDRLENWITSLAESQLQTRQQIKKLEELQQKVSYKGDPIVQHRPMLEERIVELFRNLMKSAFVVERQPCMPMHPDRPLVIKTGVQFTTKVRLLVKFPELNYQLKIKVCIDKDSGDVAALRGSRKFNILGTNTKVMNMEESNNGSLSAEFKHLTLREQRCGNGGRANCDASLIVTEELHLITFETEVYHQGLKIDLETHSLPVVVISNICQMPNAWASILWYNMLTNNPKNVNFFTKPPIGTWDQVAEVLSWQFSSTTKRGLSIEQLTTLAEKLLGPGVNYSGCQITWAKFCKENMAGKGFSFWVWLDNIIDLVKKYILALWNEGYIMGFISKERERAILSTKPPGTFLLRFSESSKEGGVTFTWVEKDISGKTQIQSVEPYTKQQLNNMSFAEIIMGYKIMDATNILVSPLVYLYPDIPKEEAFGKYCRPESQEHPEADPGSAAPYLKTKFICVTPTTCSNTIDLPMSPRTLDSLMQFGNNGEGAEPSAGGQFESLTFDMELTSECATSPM
Nuclear factor erythroid 2-related factor 2 (Homo sapiens), sequence (Q16236 whole entry, looked up): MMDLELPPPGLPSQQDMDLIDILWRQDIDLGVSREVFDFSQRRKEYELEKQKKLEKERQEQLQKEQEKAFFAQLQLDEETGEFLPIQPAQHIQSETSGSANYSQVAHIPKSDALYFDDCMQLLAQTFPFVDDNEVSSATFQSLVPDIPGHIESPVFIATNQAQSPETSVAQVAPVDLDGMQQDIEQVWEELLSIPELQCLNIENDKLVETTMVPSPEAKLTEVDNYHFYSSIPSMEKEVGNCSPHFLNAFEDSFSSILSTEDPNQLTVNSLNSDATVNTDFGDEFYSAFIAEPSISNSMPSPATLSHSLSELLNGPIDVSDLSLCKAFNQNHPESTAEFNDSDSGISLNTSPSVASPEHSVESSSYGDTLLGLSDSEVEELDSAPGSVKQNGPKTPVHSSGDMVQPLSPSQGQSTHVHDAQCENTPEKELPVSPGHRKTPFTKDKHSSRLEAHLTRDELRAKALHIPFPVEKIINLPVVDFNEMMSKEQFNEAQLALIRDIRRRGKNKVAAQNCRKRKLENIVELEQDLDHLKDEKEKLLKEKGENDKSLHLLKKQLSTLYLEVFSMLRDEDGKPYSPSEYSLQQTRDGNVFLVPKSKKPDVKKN
Cellular tumor antigen p53 (Homo sapiens), sequence (P04637 whole entry, looked up): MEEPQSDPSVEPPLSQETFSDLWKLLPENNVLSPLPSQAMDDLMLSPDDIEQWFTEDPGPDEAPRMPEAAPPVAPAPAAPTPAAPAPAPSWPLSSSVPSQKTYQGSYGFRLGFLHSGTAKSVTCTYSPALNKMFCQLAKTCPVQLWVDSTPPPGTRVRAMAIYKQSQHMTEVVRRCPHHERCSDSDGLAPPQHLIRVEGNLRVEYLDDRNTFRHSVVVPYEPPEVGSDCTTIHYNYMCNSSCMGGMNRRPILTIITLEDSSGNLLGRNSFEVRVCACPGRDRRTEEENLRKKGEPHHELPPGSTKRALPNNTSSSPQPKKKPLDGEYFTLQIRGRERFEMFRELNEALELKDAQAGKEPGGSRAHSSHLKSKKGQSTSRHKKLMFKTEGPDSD

Turning to `CCC(=NOC/C=C/Cl)C1=C(O)CC(C2CCOCC2)CC1=O` (centres undefined), the compound was classed as inactive in assay [1], in assay [2], in assay [3], in assay [4], in assay [5] and in assay [6]. The outcome in [7], in assay [8], in [9], in [10], in assay [11] and in assay [12] was inactive. For the same compound, the compound was classed as inactive in assay [13], in assay [14], in [15], in assay [16], in assay [17] and in [18]. Also, the outcome in [19] and in [20] was inactive.
In the case of `CN1COCN(Cc2cnc(Cl)s2)C1=N[N+](=O)[O-]`, the compound was classed as inactive in assay [1], in assay [2], in [3], in assay [4], in assay [5] and in assay [6]. Further, the compound was called inactive in assay [7], in assay [8], in [9], in [10], in assay [11] and in assay [12]. For the same compound, the outcome in assay [13], in assay [14], in [15], in assay [17], in [18] and in assay [19] was inactive. For the same compound, in [20], the compound was classed as inactive.
Consider `CCOP(=S)(OCC)Oc1ccc([N+](=O)[O-])cc1`, for which the result in assay [1], in assay [2], in assay [3], in assay [4], in [5] and in assay [6] was inactive. In addition, the call in [7], in assay [8], in [9], in [10], in assay [11] and in assay [12] was inactive. Further, the result in [13], in [14], in [15], in assay [16], in [18] and in [19] was inactive. The compound was called inactive in assay [20]. In assay [17], the AC50 was 10.6 µM (active).

(Values after PubChem BioAssay (EPA / NIEHS).)
